The values below come from PubChem BioAssay AID1032 (The Scripps Research Institute Molecular Screening Center, 2008).

The whole screen tested about 200,000 compounds, of which about 670 (0.34%) were called active. The sample holds actives, similar compounds and a random draw of the others, so the mix is not that of the screen. Cut-off read from the data, not from the text of the source: active = activation above about 22%; inactive = the rest.

For this test, the target named is Peroxisome proliferator-activated receptor gamma (Homo sapiens) (UniProt P37231). Briefly: agonists of PPARg-SRC-2 recruitment, primary screen, biochemical, HTS (AID 1032).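 Note: 0% = vehicle and 100% = reference agonist.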 The note with it: PPARgamma LBD-SRC-2 recruitment, at 8 µM, active compounds read high.
Chain of Peroxisome proliferator-activated receptor gamma (Homo sapiens) (P37231 whole entry, looked up, the tested form may be a part): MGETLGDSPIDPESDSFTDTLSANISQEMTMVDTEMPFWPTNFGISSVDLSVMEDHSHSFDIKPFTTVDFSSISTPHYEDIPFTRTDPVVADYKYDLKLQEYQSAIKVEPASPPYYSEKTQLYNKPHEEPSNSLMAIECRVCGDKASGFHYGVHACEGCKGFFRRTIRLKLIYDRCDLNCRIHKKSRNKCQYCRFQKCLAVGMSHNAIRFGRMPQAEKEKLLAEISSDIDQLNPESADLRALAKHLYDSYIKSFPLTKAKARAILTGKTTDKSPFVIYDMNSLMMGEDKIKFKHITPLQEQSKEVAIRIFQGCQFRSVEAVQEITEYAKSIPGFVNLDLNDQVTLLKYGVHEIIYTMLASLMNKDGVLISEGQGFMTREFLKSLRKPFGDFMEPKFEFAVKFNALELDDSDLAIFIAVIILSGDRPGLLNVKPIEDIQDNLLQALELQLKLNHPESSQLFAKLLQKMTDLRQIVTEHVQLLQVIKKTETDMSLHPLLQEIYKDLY
In the case of `CN(C)c1ccc(N/C=C/C(=O)C(F)(F)F)cc1`, the activation is 39.6% (active).

With `CCc1nnc(NS(=O)(=O)c2ccc(N=Cc3c(C)[nH]n(-c4ccc(C)cc4)c3=O)cc2)s1`, the activation was 12.6% (inactive). The figure for `Cn1c(=O)cc(SCC(=O)N2CCN(C(=O)c3ccco3)CC2)c2ccccc21` is 40.5% (active); for `Oc1oc(-c2ccccc2Br)nc1/C=N/c1ccccn1` it is 7.3% (inactive). In the case of `Cn1c(CO)cnc1SCc1ccccc1` it was 5.35% (inactive); in that of `Cc1ccc(-c2nc(C)sc2CC(=O)OCC(=O)Nc2c(F)cccc2F)cc1`, 5.36% (inactive).

For the molecule `CC(=O)c1cccc(CN2CCC(CO)(Cc3ccccc3)CC2)c1`, the activation was 4.63% (inactive). Turning to `CNC(=O)c1ccsc1NC(=O)c1ccc(S(=O)(=O)N2CCOCC2)cc1`, the activation was 14.3% (inactive).

`Cc1c(CN2CCC(CO)(CCOc3ccccc3)CC2)[nH]c2ccc(Cl)cc12`: the activation was 3.77% (inactive). The figure for `O=C(O)Cc1sc(-c2ccccc2)nc1-c1cccs1` is 34.7% (active); for `Cn1c(N)cc(-c2ccc(F)cc2)c(C#N)c1=O` it is 1.85% (inactive); for `CC(C)(C)C(=O)NC(NC(=S)Nc1ccc(S(N)(=O)=O)cc1)C(Cl)(Cl)Cl` (centres undefined) it is -5.23% (inactive). The figure for `O=C(Nc1ccc(N2CCN(C(=O)C3CC3)CC2)cc1)c1cccs1` is 4.68% (inactive); for `CC(=O)Nc1ccc(Nc2c([N+](=O)[O-])cc(S(C)(=O)=O)cc2[N+](=O)[O-])cc1` it is 6.76% (inactive); for `CC1=CC=CN2C1=NC(=O)CC2(C)C(=O)N(CC(=O)NC1CCCC1)c1ccccc1C` (centres undefined) it is 1.53% (inactive). `O=C(CSc1ncnc2c1nnn2Cc1ccc(F)cc1)NC1CCCC1`: the activation was 11.8% (inactive).

As for `Cc1ccc(-n2[nH]c(C)c(/C=N/N3C(=O)c4cccc5cccc(c45)C3=O)c2=O)cc1`, the activation was 6.04% (inactive). The figure for `N#Cc1ccc(-c2ccc(Cl)cc2)nc1Oc1ccc(F)cc1` is 322% (active). The figure for `O=C(/C=C/c1ccc(Cl)cc1Cl)NCc1ccco1` is -0.42% (inactive); for `COCCN(C(=O)CCC(=O)Nc1nccs1)C(C(=O)NC(C)(C)C)c1ccc(Cl)cc1` (centres undefined) it is 5.4% (inactive); for `CCOc1ccc(CCNC(=O)CSc2cc(=O)n(C)c3ccc(Cl)cc23)cc1OCC` it is 18.7% (inactive).

As for `CCOC(=O)N1CCC(NC(=O)COc2cc(=O)n(C)c3ccccc23)CC1`, the activation was -4.54% (inactive). The figure for `Cc1cc(C)c2nc(N3CCCC3)c(C#N)cc2c1` is 1.23% (inactive); for `Cc1cc(C(=O)CC#N)c(C)n1-c1c(C)n(C)n(-c2ccccc2)c1=O` it is 3.36% (inactive); for `CC(=O)c1ccc(S(=O)(=O)N2CCN(c3nc4c(C)c(C)ccc4cc3C#N)CC2)cc1` it is 32% (active).

As for `Fc1ccc(COc2cccc(-c3n[nH]c(=S)o3)c2)cc1`, the activation was 44.9% (active). The figure for `Cc1ccc(S(=O)(=O)NC(C(=O)N2CCOCCOCCOCCOCC2)c2ccccc2)cc1` (centres undefined) is 6.3% (inactive); for `O=C1OC(/C=C/c2ccccc2)=NC/1=C/c1ccco1` it is 8.63% (inactive). In the case of `O=C(NCc1ccco1)c1cc(-c2cccnc2)nc2ccc(Cl)cc12` it was 8.92% (inactive). In the case of `COc1ccc(-c2nnco2)cc1OC` it was -1.39% (inactive).

`COc1ccc(CC(=O)N2N=C(C)CC2(O)C(F)(F)F)cc1` (centres undefined): the activation is 4.95% (inactive). As to `Cc1nc2ccccc2n1CC(=O)N/N=C/c1cccnc1`, the activation is 2.27% (inactive).

In the case of `COc1ccc(NC(=O)CN(C)CC(=O)Nc2cccc(C(F)(F)F)c2)cc1`, the activation is -2.86% (inactive). The figure for `COc1cc(C2C(C(=O)c3ccc(C)o3)=C(O)C(=O)N2CCc2ccccc2)ccc1O` (centres undefined) is 0.21% (inactive); for `O=C(NC(=S)Nc1cc(C(F)(F)F)ccc1N1CCOCC1)c1ccc(-c2cccc(Cl)c2)o1` it is 2.85% (inactive); for `Cc1cccc(C(=O)OCC(=O)NCC(C)C)c1O` it is 1.94% (inactive). The figure for `CCN(CC)CCCNC(=O)c1cc(-c2cccc(Cl)c2)on1` is 0.37% (inactive); for `Cc1ccccc1-c1n[nH]c(=S)n1/N=C/c1ccc(-c2ccccc2Br)o1` it is 40.9% (active). The figure for `COCCNC(=O)c1ccc(N2CCC3(CC2)OCCO3)c([N+](=O)[O-])c1` is -6.47% (inactive). For `CCOC(=O)c1[nH]ncc1CN1CCCC(C(=O)c2ccc(OC)cc2C)C1` (centres undefined), the activation is -2.32% (inactive).

Consider `CCN(CC)CCCNC(=O)CCc1ccccc1`, for which the activation was 9.5% (inactive). The figure for `COc1ccc(CC(NC(C)=O)C(=O)NC2CCN(C(=O)c3ccc(OC)c(OC)c3)CC2)cc1OC` (centres undefined) is -1.68% (inactive); for `Cc1cccc(OCc2ccc(C(=O)Nc3ccc(F)cc3)cc2)c1` it is -0.72% (inactive).

On to `CCOC(=O)N1CCN(c2cc(C)c([N+](=O)[O-])cc2F)CC1`, for which the activation is -3.32% (inactive).

Turning to `COC(C(=O)Nc1ccc(S(=O)(=O)Nc2ccc(C)c(C)c2)cc1)c1ccccc1` (centres undefined), the activation was -10.9% (inactive). In the case of `O=C(CNC(=O)COc1ccccc1)NCCc1ccccn1` it was -3% (inactive). In the case of `CC(=O)c1sc2nc(SCC(=O)N3CCCCC3)[nH]c(=O)c2c1C` it was 27.8% (active). In the case of `COc1ccc(NC(=S)NC2CCS(=O)(=O)C2)cc1` (centres undefined) it was 6.88% (inactive); in that of `CCCOc1ccc(C2C(C(=O)c3ccc(C)o3)=C(O)C(=O)N2CCCn2ccnc2)cc1` (centres undefined), 22.1% (active); in that of `CC(=O)NC1C(OCc2ccccc2)OC(COC(C)=O)C(OC(C)=O)C1OC(C)=O` (centres undefined), 4.63% (inactive). For `CC1=NCCN1S(=O)(=O)c1cccc([N+](=O)[O-])c1`, the activation is 0.1% (inactive). In the case of `Cc1ccc(NC(=S)N(CCCN2CCC(C)CC2)Cc2ccco2)cc1` it was -0.03% (inactive); in that of `COc1ccc2c(Cl)c(C(=O)NCc3ccco3)sc2c1`, 4.82% (inactive). The figure for `CCOC(=O)N1CCN(C(=O)CSc2nc(C)nc3c2c(=O)n(C)c(=O)n3C)CC1` is -8.15% (inactive). The figure for `Cc1cccn2c(CN(C)C3CCCc4ccccc43)c(C(=O)N3CCOCC3)nc12` (centres undefined) is -1.89% (inactive).

Consider `CCn1c(=O)cc(SCC(=O)NCCC2=CCCCC2)c2ccccc21`, for which the activation is 16.9% (inactive). The figure for `O=C(OCC1O[C@@H](OC(=O)c2cc(O)c(O)c(O)c2)[C@@H](OC(=O)c2cc(O)c(O)c(O)c2)[C@@H](OC(=O)c2cc(O)c(O)c(O)c2)[C@@H]1OC(=O)c1cc(O)c(O)c(O)c1)c1cc(O)c(O)c(O)c1` (some centres undefined) is 27.6% (active). Consider `Cc1ccc(-c2csc(SCC(=O)Nc3cc(C)on3)n2)cc1`, for which the activation is -2.51% (inactive).

Consider `CC1=C(C)C(=O)OC(C(C)C2CCC3C4CC=C5CC(OC6OC(COC7OC(CO)C(O)C(O)C7O)C(O)C(O)C6O)CC(O)C5(C)C4CCC23C)C1` (centres undefined), for which the activation was -5.38% (inactive). In the case of `Cc1ccc(-c2nc(C)sc2CC(=O)O)cc1` it was -0.57% (inactive); in that of `O=C(Nn1cnnc1)c1ccc([N+](=O)[O-])cc1`, 8.86% (inactive). In the case of `CCOC(=O)C1CCN(C(=O)CSc2cc(=O)n(C)c3ccccc23)CC1`, the activation was 56.4% (active). In the case of `COc1cccc2c1OCC(CN1CCN(C3CCCCC3)C(CCO)C1)=C2` (centres undefined) it was 1.05% (inactive).

In the case of `CCn1cc(CNC(=O)c2cc([N+](=O)[O-])c(C)c([N+](=O)[O-])c2)cn1`, the activation is -6.4% (inactive). The figure for `COc1cc2c(cc1OC)C(C(C)C)=NC(C)(C)C2` is 4.08% (inactive). The figure for `O=C(COC(=O)c1ccncc1)c1ccccc1` is -2.8% (inactive). The figure for `Cc1cccc2cc(C#N)c(N3CCCC3)nc12` is -7.68% (inactive).

For the molecule `COc1ccc(C(=O)NCc2nnc(SCCOc3ccccc3)n2C)cc1`, the activation is 0.32% (inactive).

With `CS(=O)(=O)N1CCc2cc(C(=O)Nc3ccccc3)ccc21`, the activation is -4.48% (inactive). As to `CC(C)NC(=O)CSc1ccccc1C(=O)NCc1ccc2c(c1)OCO2`, the activation is -4.93% (inactive). For `COc1cc(/C=C(/NC(=O)c2ccc(Cl)cc2Cl)C(=O)O)cc(OC)c1OC`, the activation is 11.2% (inactive).

With `COc1ccc(/C(O)=C2\C(=O)C(=O)N(Cc3ccco3)C2c2ccc(OC)cc2OC)cc1` (centres undefined), the activation is 3.94% (inactive).

For `CCOC(=O)c1c(NC(=O)CNC2CCCc3ccccc32)sc(C(N)=O)c1C` (centres undefined), the activation was 19.8% (inactive). In the case of `CCC(C)(C)NC(=O)C(c1cccc(OC)c1OC)N(CC(C)C)C(=O)CCC(=O)Nc1cc(C)on1` (centres undefined), the activation was 7.07% (inactive).

`C=CCNC(=O)CSc1nc2sc(C)c(C)c2c(=O)[nH]1`: the activation is 6.77% (inactive). The figure for `COc1ccc(O[C@H]2C=C[C@@H](c3ccccc3)O[C@@H]2CO/N=C/C[C@@H]2C=C[C@H](OC(C)=O)[C@@H](COC(C)=O)O2)cc1` is 1.19% (inactive); for `O=C(O)Cc1sc(-c2ccc(C(=O)O)cc2)nc1-c1ccccc1` it is 10.9% (inactive). The figure for `O=C(c1nnc(-c2ccc(Cl)cc2)o1)C1CCCC1` is 5.05% (inactive). In the case of `COc1ccc(C(=O)Nc2ccc3nc(N4CCCCC4)cc(C)c3c2)cc1OC` it was 4.19% (inactive); in that of `CCn1c(=O)cc(SCC(=O)NCc2ccc3c(c2)OCO3)c2ccccc21`, 36% (active).

Turning to `O=c1c2ccccc2c(-c2ccccc2)nn1Cc1ccccc1`, the activation is -3.47% (inactive). As for `O=C(CSc1nc2c(cnn2-c2ccc(F)cc2)c(=O)[nH]1)N1CCCCCC1`, the activation is 5.39% (inactive). In the case of `CCn1c(SCc2cc(=O)n3ccsc3n2)nc2ccccc21` it was 2.48% (inactive); in that of `c1ccc2sc(NN=C3CCCC3)nc2c1`, -0.8% (inactive); in that of `C=CCC(C(=O)c1ccccc1)[N+](C)(C)CC=C` (centres undefined), 1.14% (inactive). In the case of `Cc1nc2ccccc2cc1OCc1ccc(F)cc1`, the activation is 4.89% (inactive). For the molecule `COc1cc(C2C(C(=O)c3ccc(C)o3)=C(O)C(=O)N2Cc2cccnc2)ccc1O` (centres undefined), the activation is -1.47% (inactive). In the case of `CCC(C)(C)NC(=O)c1cc([N+](=O)[O-])ccc1N1CCCCC1` it was 0.23% (inactive); in that of `CCN(CCCNC(=O)CSc1cc(=O)n(C)c2cc(Cl)ccc12)Cc1ccccc1`, 26.1% (active). The figure for `N#Cc1c(-c2ccc(F)cc2)cc(C2CC2)nc1SCC(=O)c1cccs1` is 1.68% (inactive); for `c1ccc(COc2nsnc2N2CCOCC2)cc1` it is 7.85% (inactive); for `O=C(Nc1ccc([N+](=O)[O-])cc1)C1CC12CCC2` (centres undefined) it is 18.1% (inactive). The figure for `Cc1cc(C)c2c(c1)cc(C)c1nnc(SCC(=O)Nc3cc(C)on3)n12` is 26.5% (active).

For the molecule `Cc1ccc(NC(=O)c2ccc(Oc3ncccn3)cc2)cc1`, the activation is 3.49% (inactive).
